Measured values from the supplement of paper PMC11732987, “Enantioselective OTUD7B fragment discovery through chemoproteomics screening and high-throughput optimisation” (Communications Chemistry, 2025).

Columns and labels:
Assay in all cases: log2 ratio of Biotin-Ahx-Ub-VS probe labelling (fragment/DMSO); higher = less target engagement (more negative = stronger competition), active = hit call of the paper (q ≤ 0.05, log2 ratio ≤ -1)
Settings in all cases: compound concentration: 200 uM; treatment time: 3 h
USP19 = biological target: T1, USP19 (UniProt O94966)
T1 sequence (whole entry): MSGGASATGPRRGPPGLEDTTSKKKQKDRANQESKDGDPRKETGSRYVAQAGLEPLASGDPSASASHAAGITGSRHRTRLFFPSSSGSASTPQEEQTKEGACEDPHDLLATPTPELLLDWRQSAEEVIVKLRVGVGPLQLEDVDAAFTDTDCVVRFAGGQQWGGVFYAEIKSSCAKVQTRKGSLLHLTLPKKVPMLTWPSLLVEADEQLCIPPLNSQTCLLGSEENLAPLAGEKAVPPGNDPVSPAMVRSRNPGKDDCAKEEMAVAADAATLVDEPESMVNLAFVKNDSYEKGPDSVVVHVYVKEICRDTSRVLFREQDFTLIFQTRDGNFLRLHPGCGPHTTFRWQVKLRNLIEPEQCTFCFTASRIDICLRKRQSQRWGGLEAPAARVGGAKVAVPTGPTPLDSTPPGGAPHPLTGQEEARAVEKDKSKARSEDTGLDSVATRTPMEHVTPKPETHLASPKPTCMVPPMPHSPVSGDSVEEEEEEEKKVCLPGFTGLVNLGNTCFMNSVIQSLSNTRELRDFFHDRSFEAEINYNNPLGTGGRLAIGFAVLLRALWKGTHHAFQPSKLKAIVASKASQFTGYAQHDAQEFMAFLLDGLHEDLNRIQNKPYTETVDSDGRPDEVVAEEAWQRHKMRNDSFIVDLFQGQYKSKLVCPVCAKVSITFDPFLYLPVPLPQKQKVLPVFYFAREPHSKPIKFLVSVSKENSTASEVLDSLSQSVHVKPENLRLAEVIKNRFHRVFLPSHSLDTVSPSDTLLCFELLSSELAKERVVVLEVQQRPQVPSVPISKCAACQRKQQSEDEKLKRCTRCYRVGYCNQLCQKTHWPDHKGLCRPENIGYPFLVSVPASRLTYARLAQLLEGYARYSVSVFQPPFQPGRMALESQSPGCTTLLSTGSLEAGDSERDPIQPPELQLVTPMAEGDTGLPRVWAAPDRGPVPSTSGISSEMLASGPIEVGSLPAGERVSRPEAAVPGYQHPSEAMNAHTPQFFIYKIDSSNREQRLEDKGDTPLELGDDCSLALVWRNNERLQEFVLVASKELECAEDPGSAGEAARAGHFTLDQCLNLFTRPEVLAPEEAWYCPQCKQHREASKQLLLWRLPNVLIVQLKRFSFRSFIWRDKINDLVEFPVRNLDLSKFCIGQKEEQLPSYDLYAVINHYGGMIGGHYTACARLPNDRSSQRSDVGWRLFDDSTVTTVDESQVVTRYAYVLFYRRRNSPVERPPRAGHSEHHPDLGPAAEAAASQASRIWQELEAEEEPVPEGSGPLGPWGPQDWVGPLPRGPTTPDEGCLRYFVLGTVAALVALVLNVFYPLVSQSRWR
Summary of the method: (§1)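 Triplicate samples of HEK293T lysate, 495 µg each, received fragment at 200 µM or vehicle for 3 h, followed by Biotin-Ahx-Ub-VS (0.5 µM final) for 1 h. After NeutrAvidin enrichment of labelled DUBs and LysC/trypsin digestion, peptides were run by diaPASEF LC-MS/MS. The values are average log2 fragment/vehicle ratios from global-median-normalised Spectronaut label-free quantities, tested by unpaired t-test on proteins having ≥2 unique peptides.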

USP24 = USP24 (UniProt Q9UPU5)
Summary of the method: as §1

USP25 = biological target: T2, USP25 (UniProt Q9UHP3)
T2 sequence (whole entry): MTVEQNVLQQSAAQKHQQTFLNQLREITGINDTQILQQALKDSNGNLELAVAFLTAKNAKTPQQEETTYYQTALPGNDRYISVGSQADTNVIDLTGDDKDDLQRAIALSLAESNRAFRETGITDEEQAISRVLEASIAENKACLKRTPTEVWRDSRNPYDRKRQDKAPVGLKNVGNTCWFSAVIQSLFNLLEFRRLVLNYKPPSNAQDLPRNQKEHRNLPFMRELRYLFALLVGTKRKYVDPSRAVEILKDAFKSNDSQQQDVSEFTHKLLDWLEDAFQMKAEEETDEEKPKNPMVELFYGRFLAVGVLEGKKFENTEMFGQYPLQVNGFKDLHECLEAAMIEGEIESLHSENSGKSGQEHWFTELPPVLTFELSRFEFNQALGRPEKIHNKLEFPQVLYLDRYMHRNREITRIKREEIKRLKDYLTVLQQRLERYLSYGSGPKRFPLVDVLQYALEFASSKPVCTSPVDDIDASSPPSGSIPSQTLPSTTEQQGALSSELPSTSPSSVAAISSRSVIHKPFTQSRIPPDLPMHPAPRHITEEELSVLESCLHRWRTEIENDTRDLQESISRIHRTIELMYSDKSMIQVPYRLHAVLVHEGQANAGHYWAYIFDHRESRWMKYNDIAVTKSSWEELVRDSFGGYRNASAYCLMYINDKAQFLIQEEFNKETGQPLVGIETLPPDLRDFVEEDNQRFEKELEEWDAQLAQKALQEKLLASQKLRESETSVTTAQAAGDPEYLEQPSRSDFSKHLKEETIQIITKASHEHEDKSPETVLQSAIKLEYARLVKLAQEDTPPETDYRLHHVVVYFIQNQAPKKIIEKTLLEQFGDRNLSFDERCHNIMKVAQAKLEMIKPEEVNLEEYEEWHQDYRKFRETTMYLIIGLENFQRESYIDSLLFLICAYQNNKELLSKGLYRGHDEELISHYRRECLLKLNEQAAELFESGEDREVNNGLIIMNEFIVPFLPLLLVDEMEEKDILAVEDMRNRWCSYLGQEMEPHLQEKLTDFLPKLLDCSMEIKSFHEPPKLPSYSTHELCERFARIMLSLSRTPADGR
Summary of the method: as §1

USP28 = biological target: T3, USP28 (UniProt Q96RU2)
T3 sequence (whole entry): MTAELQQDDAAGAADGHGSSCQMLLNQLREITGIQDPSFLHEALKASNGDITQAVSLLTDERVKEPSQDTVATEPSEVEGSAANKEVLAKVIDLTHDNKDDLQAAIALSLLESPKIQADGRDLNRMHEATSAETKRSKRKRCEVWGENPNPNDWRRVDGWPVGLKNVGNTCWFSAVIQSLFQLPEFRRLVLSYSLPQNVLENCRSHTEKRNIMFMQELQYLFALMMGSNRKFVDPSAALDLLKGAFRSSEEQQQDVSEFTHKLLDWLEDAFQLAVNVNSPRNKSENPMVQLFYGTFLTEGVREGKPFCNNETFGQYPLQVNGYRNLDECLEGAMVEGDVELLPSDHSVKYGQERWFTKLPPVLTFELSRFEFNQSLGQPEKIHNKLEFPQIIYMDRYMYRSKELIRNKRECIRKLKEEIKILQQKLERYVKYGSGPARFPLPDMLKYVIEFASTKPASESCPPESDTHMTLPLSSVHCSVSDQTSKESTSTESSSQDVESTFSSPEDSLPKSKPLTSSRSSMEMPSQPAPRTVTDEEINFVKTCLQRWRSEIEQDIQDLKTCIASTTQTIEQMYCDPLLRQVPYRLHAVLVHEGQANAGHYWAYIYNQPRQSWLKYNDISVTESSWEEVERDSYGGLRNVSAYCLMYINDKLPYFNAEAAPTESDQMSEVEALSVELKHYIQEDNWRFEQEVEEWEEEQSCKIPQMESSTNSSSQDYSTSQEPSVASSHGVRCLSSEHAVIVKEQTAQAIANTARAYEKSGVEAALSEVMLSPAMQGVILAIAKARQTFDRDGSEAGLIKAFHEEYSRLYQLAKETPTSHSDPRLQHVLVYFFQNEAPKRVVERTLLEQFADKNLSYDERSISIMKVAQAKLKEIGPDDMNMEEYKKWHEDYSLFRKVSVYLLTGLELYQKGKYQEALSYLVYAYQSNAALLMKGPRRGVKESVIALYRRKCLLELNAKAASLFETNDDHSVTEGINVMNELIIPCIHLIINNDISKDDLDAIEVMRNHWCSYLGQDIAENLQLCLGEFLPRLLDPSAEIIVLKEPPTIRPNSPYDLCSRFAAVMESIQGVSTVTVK
Summary of the method: as §1

Measured: log2 ratio of Biotin-Ahx-Ub-VS probe labelling

Sequence of USP24 (Q9UPU5 whole entry): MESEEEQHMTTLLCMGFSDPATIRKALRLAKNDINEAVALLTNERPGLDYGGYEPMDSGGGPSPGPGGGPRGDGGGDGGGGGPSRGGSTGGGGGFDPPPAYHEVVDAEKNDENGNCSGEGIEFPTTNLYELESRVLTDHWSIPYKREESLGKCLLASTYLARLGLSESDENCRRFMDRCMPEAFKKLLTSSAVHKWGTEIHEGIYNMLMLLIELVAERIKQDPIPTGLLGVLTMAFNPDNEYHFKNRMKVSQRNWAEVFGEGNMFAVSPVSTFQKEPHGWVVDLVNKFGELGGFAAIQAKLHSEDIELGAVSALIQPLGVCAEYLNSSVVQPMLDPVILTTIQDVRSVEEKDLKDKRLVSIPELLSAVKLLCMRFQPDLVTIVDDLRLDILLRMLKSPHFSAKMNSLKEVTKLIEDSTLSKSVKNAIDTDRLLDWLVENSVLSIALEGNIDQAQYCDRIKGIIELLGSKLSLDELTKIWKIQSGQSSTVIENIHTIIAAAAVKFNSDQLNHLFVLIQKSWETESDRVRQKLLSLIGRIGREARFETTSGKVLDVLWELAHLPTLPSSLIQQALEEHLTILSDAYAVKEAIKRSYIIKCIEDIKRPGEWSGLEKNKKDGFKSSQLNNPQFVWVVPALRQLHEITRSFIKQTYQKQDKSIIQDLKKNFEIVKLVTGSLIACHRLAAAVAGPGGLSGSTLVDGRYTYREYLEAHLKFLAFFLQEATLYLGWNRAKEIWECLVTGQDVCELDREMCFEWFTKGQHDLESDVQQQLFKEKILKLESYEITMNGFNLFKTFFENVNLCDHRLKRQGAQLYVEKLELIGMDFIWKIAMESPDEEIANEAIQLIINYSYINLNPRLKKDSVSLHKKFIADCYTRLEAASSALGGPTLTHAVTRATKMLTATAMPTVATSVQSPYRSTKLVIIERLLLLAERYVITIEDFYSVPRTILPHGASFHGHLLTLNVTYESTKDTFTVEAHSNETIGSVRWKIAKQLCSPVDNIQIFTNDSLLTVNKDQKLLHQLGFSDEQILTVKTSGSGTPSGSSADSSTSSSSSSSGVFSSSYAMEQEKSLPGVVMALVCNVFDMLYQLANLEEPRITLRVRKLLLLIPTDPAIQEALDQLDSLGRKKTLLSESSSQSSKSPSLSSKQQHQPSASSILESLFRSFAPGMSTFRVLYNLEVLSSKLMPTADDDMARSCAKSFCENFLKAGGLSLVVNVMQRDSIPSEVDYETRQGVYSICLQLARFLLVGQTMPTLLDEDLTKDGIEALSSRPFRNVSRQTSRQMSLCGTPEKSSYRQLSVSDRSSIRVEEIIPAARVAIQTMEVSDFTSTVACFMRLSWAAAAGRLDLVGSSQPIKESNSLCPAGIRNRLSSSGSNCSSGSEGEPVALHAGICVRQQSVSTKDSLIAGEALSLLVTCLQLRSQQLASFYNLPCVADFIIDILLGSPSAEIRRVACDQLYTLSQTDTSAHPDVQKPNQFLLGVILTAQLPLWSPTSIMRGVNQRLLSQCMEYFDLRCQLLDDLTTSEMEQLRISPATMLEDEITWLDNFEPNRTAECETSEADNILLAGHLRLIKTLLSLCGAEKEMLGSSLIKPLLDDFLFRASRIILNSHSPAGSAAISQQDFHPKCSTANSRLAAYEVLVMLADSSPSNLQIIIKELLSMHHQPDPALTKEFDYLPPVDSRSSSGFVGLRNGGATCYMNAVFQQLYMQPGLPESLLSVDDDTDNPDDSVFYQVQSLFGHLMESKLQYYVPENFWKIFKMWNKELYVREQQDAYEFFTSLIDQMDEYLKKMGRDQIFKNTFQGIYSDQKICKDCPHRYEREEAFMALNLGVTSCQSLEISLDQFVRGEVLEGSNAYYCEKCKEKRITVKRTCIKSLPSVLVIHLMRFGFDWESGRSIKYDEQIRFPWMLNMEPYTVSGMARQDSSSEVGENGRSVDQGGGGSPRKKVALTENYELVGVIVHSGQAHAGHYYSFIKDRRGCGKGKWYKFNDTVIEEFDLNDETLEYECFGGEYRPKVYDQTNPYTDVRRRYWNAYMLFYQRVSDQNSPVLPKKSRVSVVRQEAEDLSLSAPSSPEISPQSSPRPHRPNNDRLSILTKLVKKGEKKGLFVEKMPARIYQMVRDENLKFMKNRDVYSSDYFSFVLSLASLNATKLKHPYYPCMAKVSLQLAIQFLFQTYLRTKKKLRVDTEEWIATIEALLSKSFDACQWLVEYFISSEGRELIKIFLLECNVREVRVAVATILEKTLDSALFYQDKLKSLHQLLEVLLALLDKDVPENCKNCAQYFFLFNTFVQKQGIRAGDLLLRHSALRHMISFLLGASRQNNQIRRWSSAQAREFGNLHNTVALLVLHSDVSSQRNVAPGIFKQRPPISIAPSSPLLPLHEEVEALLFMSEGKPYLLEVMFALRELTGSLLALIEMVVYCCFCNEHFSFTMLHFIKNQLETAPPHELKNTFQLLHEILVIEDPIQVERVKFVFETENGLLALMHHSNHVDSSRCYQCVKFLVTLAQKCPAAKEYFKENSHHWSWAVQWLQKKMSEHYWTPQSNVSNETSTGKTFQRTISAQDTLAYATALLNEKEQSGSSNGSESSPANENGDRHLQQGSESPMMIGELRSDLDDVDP

O=C(CCl)N(Cc1ccsc1)C1CC1
inactive: USP19 -0.0676 | USP24 -0.704 | USP25 -0.45 | USP28 -0.283
